Activity calls are given as the source filed them. How the source made its calls: active means hit-call score of the fitted dose curve at least 0.9, where 1 is the maximum; inactive means score below 0.9.
Assays:
[1] = BSK_CASM3C_SRB: Viability Assessment in the BioMAP Diversity Plus: CASM3C Assay (AID 2283050); conditions: primary human coronary artery smooth muscle cells;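 further: cells exposed to compound for 24 h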
[2] = read-out: Thrombomodulin, THBD (gene 7056); experiment: BSK_CASM3C_Thrombomodulin: BioMAP Diversity Plus: CASM3C Assay for Thrombomodulin Biomarker Activity (AID 2283051); conditions: primary human coronary artery smooth muscle cells; actives raise or lower the signal;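 further: thrombomodulin protein level measured by ELISA 24 h after dosing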
[3] = read-out: Tissue Factor, F3 (gene 2152); experiment: BSK_CASM3C_TissueFactor: BioMAP Diversity Plus: CASM3C Assay for Tissue Factor Biomarker Activity (AID 2283052); conditions: primary human coronary artery smooth muscle cells; actives raise or lower the signal;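 further: cell surface tissue factor protein level read by ELISA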
[4] = read-out: Interferon-gamma inducible Protein 10 (IP10), CXCL10 (gene 3627); experiment: BSK_hDFCGF_IP10: BioMAP Diversity Plus: hDFCGF Assay for Interferon-gamma inducible Protein 10 (IP10) Biomarker Activity (AID 2283053); conditions: primary human foreskin fibroblasts; actives raise or lower the signal
Procedure, shortened: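 Chemical-treated human skin fibroblasts (primary) were sampled at 24 h for IP-10 by ELISA. Both increases and decreases relative to DMSO were scored.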

[5] = read-out: Urokinase-type plasminogen activator receptor (uPAR), PLAUR (gene 5329); experiment: BSK_CASM3C_uPAR: BioMAP Diversity Plus: CASM3C Assay for Urokinase-type plasminogen activator receptor (uPAR) Biomarker Activity (AID 2283054); conditions: primary human coronary artery smooth muscle cells; actives raise or lower the signal;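 further: cell-surface uPAR protein level quantified by ELISA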
[6] = read-out: Vascular cell adhesion molecule 1 (VCAM1), VCAM1 (gene 7412); experiment: BSK_CASM3C_VCAM1: BioMAP Diversity Plus: CASM3C Assay for Vascular cell adhesion molecule 1 (VCAM1) Biomarker Activity (AID 2283055); conditions: primary human coronary artery smooth muscle cells; actives raise or lower the signal;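 further: VCAM-1 protein level quantified by ELISA on the cells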
[7] = read-out: Collagen III, COL3A1 (gene 1281); experiment: BSK_hDFCGF_CollagenIII: BioMAP Diversity Plus: hDFCGF Assay for Collagen III Biomarker Activity (AID 2283056); conditions: primary human foreskin fibroblasts; actives raise or lower the signal
Procedure, shortened: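 Human foreskin fibroblast primary cultures sampled 24 h after dosing; Collagen III quantified by ELISA. Signal fitted bidirectionally against DMSO baseline.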

[8] = read-out: Interleukin-8 (IL8), CXCL8 (gene 3576); experiment: BSK_hDFCGF_IL8: BioMAP Diversity Plus: hDFCGF Assay for Interleukin-8 (IL8) Biomarker Activity (AID 2283058); conditions: primary human foreskin fibroblasts; actives raise or lower the signal
Procedure, shortened: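 Primary human foreskin fibroblasts (hDFCGF system) dosed with chemical; IL-8 measured by ELISA 24 hours later. Bidirectional curve fitting relative to DMSO baseline; cytotoxicity tracked in parallel cultures by SRB total protein staining.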

[9] = BSK_hDFCGF_Proliferation: Cell Proliferation Assessment in the BioMAP Diversity Plus: hDFCGF Assay (AID 2283059); conditions: primary human foreskin fibroblasts;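 further: curves fitted for both rise and fall of signal versus DMSO baseline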
Procedure, shortened: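 Steps: dose primary human dermal fibroblasts (foreskin); […] fix in 10% TCA; stain with 0.1% SRB; read 560 nm; fit gain or loss of signal against DMSO.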

[10] = read-out: Macrophage colony-stimulating factor (MCSF), CSF1 (gene 1435); experiment: BSK_hDFCGF_MCSF: BioMAP Diversity Plus: hDFCGF Assay for Macrophage colony-stimulating factor (MCSF) Biomarker Activity (AID 2283060); conditions: primary human foreskin fibroblasts; actives raise or lower the signal
Procedure, shortened: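 Human foreskin fibroblast primary cultures; M-CSF measured by ELISA 24 hours after chemical dosing. Bidirectional fitting relative to DMSO, with overt cytotoxicity tracked by parallel SRB total-protein staining (0.1% SRB, 10% TCA fixation, 560 nm).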

[11] = BSK_hDFCGF_SRB: Viability Assessment in the BioMAP Diversity Plus: hDFCGF Assay (AID 2283061); conditions: primary human foreskin fibroblasts;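 further: cells exposed to compound for 24 h before the read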
Procedure, shortened: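 Human foreskin fibroblasts in 96-well plates were treated 24 h. Total protein was measured by 0.1% SRB staining after 10% TCA fixation, read at 560 nm. Data were fitted bidirectionally against DMSO.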

[12] = read-out: TIMP metallopeptidase inhibitor 1 (TIMP1), TIMP1 (gene 7076); experiment: BSK_hDFCGF_TIMP1: BioMAP Diversity Plus: hDFCGF Assay for TIMP metallopeptidase inhibitor 1 (TIMP1) Biomarker Activity (AID 2283062); conditions: primary human foreskin fibroblasts; actives raise or lower the signal
Procedure, shortened: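 Human foreskin fibroblast primary cultures dosed for 24 h; secreted/surface TIMP-1 quantified by ELISA. Bidirectional curve fitting against DMSO baseline; cytotoxicity tracked in parallel cultures by SRB total-protein staining.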

[13] = read-out: Monokine induced gamma interferon (MIG), CXCL9 (gene 4283); experiment: BSK_hDFCGF_MIG: BioMAP Diversity Plus: hDFCGF Assay for Monokine induced gamma interferon (MIG) Biomarker Activity (AID 2283063); conditions: primary human foreskin fibroblasts; actives raise or lower the signal
Procedure, shortened: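 MIG/CXCL9 measured by ELISA 24 h after dosing primary human skin fibroblasts. Activity fitted in both directions against DMSO controls. Cytotoxicity was checked in parallel cultures by SRB staining read at 560 nm.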

[14] = read-out: Matrix Metallopeptidase 1 (MMP1), MMP1 (gene 4312); experiment: BSK_hDFCGF_MMP1: BioMAP Diversity Plus: hDFCGF Assay for Matrix Metallopeptidase 1 (MMP1) Biomarker Activity (AID 2283064); conditions: primary human foreskin fibroblasts; actives raise or lower the signal
Procedure, shortened: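 Human foreskin fibroblasts exposed to chemical for 24 h; MMP1 detected by ELISA, with DMSO as baseline for bidirectional fitting.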

[15] = read-out: Vascular cell adhesion molecule 1 (VCAM1), VCAM1 (gene 7412); experiment: BSK_hDFCGF_VCAM1: BioMAP Diversity Plus: hDFCGF Assay for Vascular cell adhesion molecule 1 (VCAM1) Biomarker Activity (AID 2283065); conditions: primary human foreskin fibroblasts; actives raise or lower the signal;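 on AC50: VCAM-1 protein level quantified by ELISA after 24 h chemical exposure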
Procedure, shortened: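 Human foreskin fibroblast primary cells dosed with chemical, VCAM-1 measured by ELISA at 24 h. Bidirectional curve fitting relative to DMSO as negative control/baseline.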

[16] = read-out: Plasminogen activator inhibitor-1 (PAI1), SERPINE1 (gene 5054); experiment: BSK_hDFCGF_PAI1: BioMAP Diversity Plus: hDFCGF Assay for Plasminogen activator inhibitor-1 (PAI1) Biomarker Activity (AID 2283066); conditions: primary human foreskin fibroblasts; actives raise or lower the signal
Procedure, shortened: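 Human skin fibroblast cultures receive chemical for 24 h before PAI-1 is measured by ELISA; signal changes are fitted bidirectionally against DMSO-treated wells.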

[17] = read-out: Intercellular Adhesion Molecule 1 (ICAM1), ICAM1 (gene 3383); experiment: BSK_KF3CT_ICAM1: BioMAP Diversity Plus: KF3CT Assay for Intercellular Adhesion Molecule 1 (ICAM1) Biomarker Activity (AID 2283067); conditions: primary human keratinocytes with fibroblasts; actives raise or lower the signal
Procedure, shortened: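 Human keratinocyte–foreskin fibroblast co-culture was treated for 24 h. Cell-surface ICAM-1 was quantified by ELISA, fitted bidirectionally relative to DMSO. Cytotoxicity was checked in parallel cultures by SRB total-protein staining.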

[18] = read-out: Interferon-gamma inducible Protein 10 (IP10), CXCL10 (gene 3627); experiment: BSK_KF3CT_IP10: BioMAP Diversity Plus: KF3CT Assay for Interferon-gamma inducible Protein 10 (IP10) Biomarker Activity (AID 2283068); conditions: primary human keratinocytes with fibroblasts; actives raise or lower the signal
Procedure, shortened: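 KF3CT co-culture (keratinocytes + foreskin fibroblasts), 24 h compound, IP-10 by ELISA; bidirectional fit vs DMSO baseline.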

[19] = BSK_KF3CT_SRB: Viability Assessment in the BioMAP Diversity Plus: KF3CT Assay (AID 2283069); conditions: primary human keratinocytes with fibroblasts;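 further: read 24 h after compound addition; fitted for both signal gain and loss against DMSO baseline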
Procedure, shortened: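 Overt cytotoxicity is assessed as total protein by sulforhodamine B staining in parallel human skin co-cultures at 24 h after dosing. DMSO serves as negative control and baseline.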

[20] = read-out: Epidermal growth factor receptor (EGFR), EGFR (gene 1956); experiment: BSK_hDFCGF_EGFR: BioMAP Diversity Plus: hDFCGF Assay for Epidermal growth factor receptor (EGFR) Biomarker Activity (AID 2283057); conditions: primary human foreskin fibroblasts; actives raise or lower the signal
Procedure, shortened: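 Cell-based multiplexed assay in primary human foreskin fibroblasts. EGFR is read by ELISA 24 h after treatment and compared with DMSO controls.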

Measured: AC50

CCCCC(CC)CN1C(=O)C2C3C=CC(C3)C2C1=O (stereo not given)
inactive: [1] | [2] | [3] | [5] | [6] | [8] | [11] | [12] | [13] | [15] | [16] | [17] | [19]
active: [4] 3.97 µM | [7] 30 µM | [9] 29.6 µM | [10] 20 µM | [14] 16 µM | [18] 20 µM

COC(=O)c1ccc(CNS(C)(=O)=O)cc1S(=O)(=O)NC(=O)Nc1nc(OC)cc(OC)n1
inactive: [1] | [2] | [3] | [4] | [5] | [6] | [7] | [8] | [9] | [10] | [11] | [12] | [13] | [14] | [15] | [16] | [17] | [18] | [19]

O=C(c1ccc(O)cc1O)c1ccc(O)cc1O
inactive: [1] | [2] | [3] | [4] | [5] | [6] | [7] | [20] | [8] | [9] | [10] | [11] | [12] | [13] | [14] | [15] | [16] | [17] | [18] | [19]

COC(=O)c1c(Cl)nn(C)c1S(=O)(=O)NC(=O)Nc1nc(OC)cc(OC)n1
active: [18] 20 µM
inactive: [1] | [2] | [3] | [4] | [5] | [6] | [7] | [20] | [8] | [9] | [10] | [11] | [12] | [13] | [14] | [15] | [16] | [17] | [19]

CCCCC(CC)COC(=O)c1ccccc1C(=O)O (stereo not given)
inactive: [1] | [2] | [3] | [5] | [6] | [7] | [8] | [9] | [11] | [12] | [14] | [16] | [17] | [18] | [19]
active: [4] 11 µM | [10] 9.84 µM | [13] 13.8 µM | [15] 10.2 µM

CC(C)CCCCCCc1ccc(O)cc1
active: [1] 32.6 µM | [2] 4.65 µM | [3] 26.9 µM | [4] 9.75 µM | [5] 31.8 µM | [6] 33.8 µM | [7] 9.95 µM | [20] 12.2 µM | [8] 11.7 µM | [9] 7.24 µM | [10] 8.61 µM | [11] 10.2 µM | [12] 11.9 µM | [13] 8.13 µM | [14] 9.57 µM | [15] 9.07 µM | [16] 11.1 µM | [17] 7.58 µM | [18] 9.35 µM | [19] 5.35 µM

S=C([S-])NCCNC(=S)[S-].[Mn+2]
inactive: [1] | [3] | [5] | [6] | [8] | [11] | [12] | [19]
active: [2] 27.1 µM | [4] 30.7 µM | [7] 29.1 µM | [20] 0.149 µM | [9] 8.5 µM | [10] 25.8 µM | [13] 32.4 µM | [14] 4.73 µM | [16] 16.4 µM | [18] 27.4 µM

CCCN(CCC)c1c([N+](=O)[O-])cc(C(F)(F)F)c(N)c1[N+](=O)[O-]
active: [2] 3.97 µM | [4] 31.3 µM | [7] 31.4 µM | [9] 26.7 µM | [10] 27.9 µM | [11] 33.3 µM | [12] 30.2 µM | [13] 35.9 µM | [14] 35.5 µM | [15] 26.9 µM | [16] 20 µM | [17] 36 µM | [18] 34.7 µM | [19] 31.3 µM
inactive: [1] | [3] | [5] | [6] | [8]

COC(=O)c1ccccc1S(=O)(=O)NC(=O)Nc1nc(OC(F)F)cc(OC(F)F)n1
inactive: [1] | [2] | [3] | [4] | [5] | [6] | [7] | [8] | [9] | [10] | [11] | [12] | [13] | [14] | [15] | [16] | [17] | [18] | [19]

CN(C)C(=O)Nc1ccc(Cl)c(Cl)c1
inactive: [1] | [2] | [3] | [4] | [5] | [6] | [7] | [8] | [9] | [10] | [11] | [12] | [13] | [14] | [15] | [16] | [17] | [18] | [19]

C#C[C@]1(O)CC[C@H]2[C@@H]3CCC4=CC(=O)CC[C@@H]4[C@H]3CC[C@@]21CC
inactive: [1] | [2] | [3] | [4] | [5] | [6] | [7] | [8] | [9] | [10] | [11] | [12] | [13] | [14] | [15] | [16] | [17] | [18] | [19]

CCN(Cc1c(F)cccc1Cl)c1c([N+](=O)[O-])cc(C(F)(F)F)cc1[N+](=O)[O-]
active: [4] 30.6 µM | [5] 13.2 µM | [9] 4.89 µM | [13] 20 µM | [14] 9.24 µM | [18] 2.54 µM
inactive: [1] | [2] | [3] | [6] | [7] | [8] | [10] | [11] | [12] | [15] | [16] | [17] | [19]

Source: PubChem BioAssay (EPA / NIEHS)
